Test [1] is described as follows: NCI Yeast Anticancer Drug Screen. Data for the rad50 strain (AID 155).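 Note: 0% = growth of vehicle-only cultures of the same strain.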 The note with it: S. cerevisiae rad50 strain growth inhibition; at 50.0 µM; stronger effect = higher value. In a few lines: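 Yeast carrying a defined DNA repair defect were exposed to test compounds, and growth was compared with vehicle-treated controls to give percent inhibition.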
A short description of test [2]: NCI Yeast Anticancer Drug Screen. Data for the mec2-1 strain (AID 157). As to conditions: S. cerevisiae mec2-1 strain, at 50.0 µM, stronger effect = higher value. A digest of the protocol: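 Readout is yeast growth inhibition, normalised to vehicle-treated controls, in the mec2-1 strain exposed to compound.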
Test [3] can be described thus: NCI Yeast Anticancer Drug Screen. Data for the sgs1 mgt1 strain (AID 161).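 Note: 0% = growth of cultures given vehicle only.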 As to conditions: S. cerevisiae sgs1 mgt1 strain, at 50.0 µM, stronger effect = higher value. In a few lines: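 Compounds are added to genetically altered yeast, and growth is compared with cultures given vehicle alone to give percent inhibition.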
A short description of test [4]: NCI Yeast Anticancer Drug Screen. Data for the cln2 rad14 strain (AID 165).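 Note: 0% = growth equal to vehicle treated cultures.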 As to conditions: S. cerevisiae cln2 rad14 strain, at 50.0 µM, stronger effect = higher value. A digest of the protocol:
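Relative to vehicle controls, growth inhibition of compound-treated cln2 rad14 yeast was recorded.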

A short description of test [5]: NCI Yeast Anticancer Drug Screen. Data for the bub3 strain (AID 167). The note with it: S. cerevisiae bub3 mutant strain, at 50.0 µM, stronger effect = higher value. A digest of the protocol: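 Compounds were applied to a genetically altered yeast strain carrying a cell-cycle control defect. Growth inhibition was scored against vehicle-treated controls.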
The nature of test [6]: NCI Yeast Anticancer Drug Screen. Data for the mlh1 rad18 strain (AID 175). As to conditions: S. cerevisiae mlh1 rad18 strain growth inhibition; at 50.0 µM; stronger effect = higher value. A digest of the protocol: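 Test agents were incubated with a yeast strain of defined genotype (DNA damage repair defect). Inhibition of growth was derived by comparison with vehicle-exposed cultures.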

Compounds without any hit were thinned out: in the full panel of roughly 79,000, 15% have a hit. Values without a mark were called inactive. The source made the active and inactive calls. Cut-off read from the data, not from the text of the source: active = growth inhibition above about 70%; inactive = the rest.

The results in this text go back to PubChem BioAssay (NCI).

For `CC(C)/C=N/N=C/C(C)C`, the growth inhibition was -15.8% in test [1]; 9.7% in test [2]; -16.6% in test [3]; 15.3% in test [4]; -13.6% in test [5]; -12.8% in test [6].
With `CC(=S)N=Cc1c(C)[nH]n(-c2ccccc2)c1=O`, the growth inhibition in test [1] is -49.4%; in test [2], -29.8%; in test [3], -41.4%; in test [4], 19.6%; in test [5], -57.7%; in test [6], -31.9%.
For the compound `CC(=O)Nc1ccc(N)cc1-c1ccc(N)cc1`, the growth inhibition in test [1] was -2.75%; in test [2], -16.9%; in test [3] it was 1.5%; in test [4] it was 29.1%; in test [5], 5.25%; in test [6], -18%.
Take `C1CSCCSCSCCS1`: the growth inhibition is 32.1% in test [1]; 11.8% in test [2]; 17.8% in test [3]; 30.7% in test [4]; 42.4% in test [5]; 17.8% in test [6].
Take `Cc1ccc2nc(CC(=O)c3ccccc3)c(CC(=O)c3ccccc3)nc2c1`: the growth inhibition in test [1] is 0.7%; in test [2], -17%; in test [3] it was 2.25%; in test [4], 24.1%; in test [5], 0.15%; in test [6], -2.9%.
Take `CC1(C)CC(=O)c2c(N)n[nH]c2C1`: the growth inhibition in test [1] is -0.35%; in test [2], 3.1%; in test [3], -8.55%; in test [4], -2.2%; in test [5], 1.35%; in test [6], -15%.
`COc1ccc(C2c3cc4c(cc3OC(O)(CO)C2C(=O)O)OCO4)c(OC)c1OC` (configuration not stated) (tested in a mixture with another compound): the growth inhibition in test [1] was 0.2%; in test [2] it was -4%; in test [3] it was 6%; in test [4], -15.5%; in test [5] it was -18.3%; in test [6] it was 9.65%.
With `COC(=O)N1c2ccccc2[C@@H](O)[C@@H]1OC`, the growth inhibition in test [1] was 14.4%; in test [2], 11.7%; in test [3], 7.25%; in test [4], -4.7%; in test [5], 11.7%; in test [6], -6.6%.
As for `COc1cc(C(=O)O)c(Cc2ccccc2)c(OC)c1O`, the growth inhibition was 9.8% in test [1]; 5.95% in test [2]; 1.05% in test [3]; 5.6% in test [4]; 9.05% in test [5]; -3.2% in test [6].
Regarding `Cc1cc(C)c(CCl)c(C)c1CCl`, the growth inhibition in test [1] is 0.9%; in test [2], 2%; in test [3], -9.1%; in test [4], -57.5%; in test [5] it was 5.75%; in test [6], 10.2%.
Turning to `[Cl][Eu]([Cl])[Cl]`, the growth inhibition in test [1] was 22.4%; in test [2], 17.9%; in test [3], 24.2%; in test [4], 42.9%; in test [5] it was 34.2%; in test [6], 19.8%.
On to `COc1cc(C2(C)SCCCS2)cc(OC)c1OC`, for which the growth inhibition in test [1] was -10.9%; in test [2], -8.1%; in test [3], -4.05%; in test [4], 0.2%; in test [5], 25.8%; in test [6] it was -15.3%.
`C/C=C(\CC)C(C)(C#N)C(=O)OCC` (configuration not stated): the growth inhibition was -13.3% in test [1]; -33.3% in test [2]; -21.2% in test [3]; -3.45% in test [4]; -27.8% in test [5]; -29.1% in test [6].
Take `CN(C)c1ccc(C(=Cc2ccccc2)c2ccc(N(C)C)cc2)cc1`: the growth inhibition in test [1] was -0.9%; in test [2], 18.3%; in test [3], -2.8%; in test [4], -63.6%; in test [5], 0.8%; in test [6] it was 5.5%.
Consider `O=C(NCCc1ccccc1)[C@H]1CCCC[C@@H]1CCO`, for which the growth inhibition in test [1] was 19.4%; in test [2] it was 0.85%; in test [3], -31.9%; in test [4] it was 0.4%; in test [5] it was -39.8%; in test [6], -28.6%.
As to `O=c1/c(=C\C=C\c2ccccc2)sc2n1CCN=2`, the growth inhibition in test [1] is -15.7%; in test [2], -40.6%; in test [3] it was -11.3%; in test [4] it was -10.8%; in test [5] it was -22.2%; in test [6], -13.5%.
For the compound `NC(=O)N=Nc1ccc(Br)cc1`, the growth inhibition in test [1] was 9.8%; in test [2], 7.05%; in test [3], -7.85%; in test [4], -11.7%; in test [5] it was -3.55%; in test [6] it was 18.3%.
Turning to `COC(=O)c1s/c(=N\C(=S)N(C)C)n(-c2ccccc2)c1C(=O)OC`, the growth inhibition in test [1] is 5.3%; in test [2], 20.2%; in test [3], -0.1%; in test [4] it was 15.2%; in test [5], -8.85%; in test [6], 11.2%.
Take `COc1cc2[nH]c(-c3ccccc3)cc(=O)c2c(OC)c1OC`: the growth inhibition was -11.3% in test [1]; -3.65% in test [2]; -8% in test [3]; 0.25% in test [4]; 8.85% in test [5]; 3.35% in test [6].
Turning to `CN(C)c1ccc([N+](=O)[O-])c2c1CCC2`, the growth inhibition in test [1] was 9.7%; in test [2], -4.55%; in test [3], 7.25%; in test [4] it was 5.6%; in test [5], 6.85%; in test [6], 6.55%.
For the compound `COC(=O)CNC(=O)C(Cc1ccccc1)NC(=O)OCc1ccccc1` (configuration not stated), the growth inhibition in test [1] was -4.95%; in test [2], -3.75%; in test [3] it was -1.55%; in test [4], 1.9%; in test [5], 15.8%; in test [6], -3.3%.
As for `Cc1cc(C)n(/N=C/c2ccccc2)c(=O)c1C#N`, the growth inhibition in test [1] is 7.3%; in test [2], -10.3%; in test [3] it was 0.55%; in test [4], -0.55%; in test [5] it was 35.6%; in test [6] it was -0.05%.
As to `CC1(C)c2ccccc2C(=O)c2ccccc21`, the growth inhibition was 8.1% in test [1]; 6.65% in test [2]; 2.6% in test [3]; -4.6% in test [4]; -2.75% in test [5]; 5.45% in test [6].
Take `COC(=O)NC1=Nc2ccccc2N(C(=O)Oc2ccccc2)S1`: the growth inhibition in test [1] is 7.8%; in test [2], 0.6%; in test [3], 26.4%; in test [4], 23.6%; in test [5], 83.2% (active); in test [6] it was 33.9%.
Regarding `Cc1ccc([N+](=O)[O-])cc1NC(=O)Cc1ccccc1`, the growth inhibition in test [1] is 4.05%; in test [2] it was 29.8%; in test [3], 1.45%; in test [4], -8%; in test [5], 18.3%; in test [6], 17.6%.
Take `NC(=S)c1ccc[n+]([O-])c1`: the growth inhibition in test [1] was 15.6%; in test [2], 10.1%; in test [3], 20.2%; in test [4] it was -13.7%; in test [5], 6.9%; in test [6] it was 6.85%.
Consider `O=C(O)CN(CC(=O)O)Cc1ccccc1`, for which the growth inhibition was -22.3% in test [1]; 8.7% in test [2]; 6.8% in test [3]; -71.4% in test [4]; 7.9% in test [5]; 4.2% in test [6].
In the case of `CCOC(=O)Cn1c2ccccc2c(=O)c2cc(C)c(C)c(C#N)c21`, the growth inhibition in test [1] is 13.4%; in test [2] it was -12.9%; in test [3] it was -11.6%; in test [4], 9%; in test [5], 8.5%; in test [6], 8.1%.
`CC(=O)Nc1ccc(S(=O)(=O)CCS(=O)(=O)c2ccc(NC(C)=O)cc2)cc1`: the growth inhibition was 7.35% in test [1]; 4.7% in test [2]; -16.1% in test [3]; -6.15% in test [4]; 3.65% in test [5]; -9.45% in test [6].
For the compound `O=C(COc1ccccc1)Nc1cccc(C(=O)O)c1`, the growth inhibition in test [1] is 1.2%; in test [2], 13.5%; in test [3], 21.9%; in test [4], 0.9%; in test [5], 36.6%; in test [6], 32.2%.
In the case of `OCCCNc1ncnc2[nH]ncc12`, the growth inhibition was 7.7% in test [1]; 16.1% in test [2]; 11.6% in test [3]; 59% in test [4]; -4.9% in test [5]; 13.4% in test [6].
With `CCOC(=C\C=C\C1=[N+](C)c2ccccc2C1(C)C)/C=C/C=C1/N(C)c2ccccc2C1(C)C`, the growth inhibition in test [1] is 17.6%; in test [2], 87.6% (active); in test [3] it was 34.2%; in test [4] it was 82.5% (active); in test [5], 81.8% (active); in test [6], 27.6%.
Consider `COc1ccc(NC(=O)CSc2nnc(-c3ccc(NC(C)=O)cc3)o2)cc1`, for which the growth inhibition in test [1] is 22.5%; in test [2], 2.2%; in test [3], 35.6%; in test [4], 22.2%; in test [5] it was 36%; in test [6], 0.55%.
For `Cc1ccc(Cl)cc1NC(=S)N(C)C`, the growth inhibition in test [1] is 15.9%; in test [2], 16.1%; in test [3], 34.7%; in test [4], 3.75%; in test [5], 50.2%; in test [6] it was 24.5%.
On to `COc1ccc2c(c1)CC1=C2CCC2(C)C(=O)CC=C12` (configuration not stated), for which the growth inhibition was 11.7% in test [1]; -8.35% in test [2]; -7.65% in test [3]; 11.8% in test [4]; 4.5% in test [5]; 4.85% in test [6].
Consider `CC1C(=O)OC2C1CCC1(C)C=CC(=O)C(C)C21` (configuration not stated), for which the growth inhibition in test [1] was 10.7%; in test [2], 4.95%; in test [3], 1.15%; in test [4], -23.2%; in test [5], 1.85%; in test [6], 14.8%.
`N#CC(CN1CCCCC1)c1ccccc1` (configuration not stated): the growth inhibition was 5.4% in test [1]; 1.55% in test [2]; 5.2% in test [3]; -41.4% in test [4]; -8.75% in test [5]; 0.8% in test [6].
For `CCCCCCCCCCCCCCCCCCNc1nc(=O)n(C2CC(O)C(COP(=O)(O)O)O2)cc1F` (configuration not stated), the growth inhibition is 12.9% in test [1]; 12.6% in test [2]; 16.8% in test [3]; 17% in test [4]; 9.25% in test [5]; -23% in test [6].
With `O=c1[nH]c2cccnc2[nH]c1=O`, the growth inhibition was -8% in test [1]; -44% in test [2]; -32.8% in test [3]; 4% in test [4]; -32.5% in test [5]; -2.05% in test [6].
Consider `C[P+](C)(C)c1ccccc1`, for which the growth inhibition in test [1] is -16.6%; in test [2] it was 4%; in test [3], 4.95%; in test [4], -22.2%; in test [5], 3.15%; in test [6], -3.7%.
Consider `O=C(O)c1cc(Cl)ccc1[N+](=O)[O-]`, for which the growth inhibition in test [1] was 18.6%; in test [2], -11%; in test [3], 5.5%; in test [4], 7.65%; in test [5], 2.3%; in test [6] it was 11%.
Turning to `O=C(C[n+]1cccc(Cl)c1)c1ccccc1`, the growth inhibition in test [1] is -3.55%; in test [2], 7.9%; in test [3], 7.9%; in test [4], -9.7%; in test [5], -4.85%; in test [6], -0.5%.
